Test results taken from PubChem BioAssay (EPA / NIEHS).
Activity calls are given as the source filed them. How the source made its calls: active means hit-call score of the fitted dose curve at least 0.9, where 1 is the maximum; inactive means score below 0.9.

Read-out: adenosine kinase (ADK) gene, ADK (gene 132)
Experiment: LTEA_HepaRG_ADK: Life Technologies and Expression Analysis (LTEA) Assay for adenosine kinase (ADK) gene using HepaRG (AID 2283471)
Details: mRNA level, 48 h; actives raise or lower the signal
Description: LTEA_HepaRG is a cell based, multiplexed-readout assay that uses HepaRG, a human liver cell line, with measurements taken at 48 hours after chemical dosing on a 96-well plate.LTEA_HepaRG_ADK is one of 102 assay component(s) measured in the LTEA HepaRG cell culture assay. It is a marker of Steatosis.Data from the assay component LTEA_HepaRG_ADK was analyzed into 1 endpoint. This assay endpoint, LTEA_HepaRG_ADK, was analyzed with bidirectional fitting relative to DMSO as the negative control and baseline of activity. Using a type of inducible reporter, measures of mRNA induction for gain or loss-of-signal activity can be used to understand regulation of transcription factor activity. To generalize the intended target to other relatable targets, this assay endpoint is annotated to the kinase intended target family, where the subfamily is steatosis.
A total of 1060 chemcials from the ToxCast library were tested in eight-point concentration-response experiments. Cell culture and cytotoxicity assays were conducted at Thermo Fisher Scientific's Custom Services facility (Madison, WI). A single lot of human HepaRG cells (Thermo Fisher Scientific, Frederick, MD) was used for the cell culture experiments. 96-well format collagen type I coated plates of human HepaRG cells were prepared using established methods. Briefly, cryopreserved HepaRG cells were thawed, plated at a density of approximately 100,000 cells/well in HepaRG Thaw, Plate, and General Purpose media (HPRG770, Thermo Fisher Scientific), and incubated for 48 hours. 0.5% DMSO was selected as vehicle control to balance the requisite need of DMSO in HepaRG cultures to maintain differentiation (for example, baseline metabolism, proportions of hepatocytes vs. cholangiocytes), while enabling further hepatic receptor pathway activation (for example, PXR and CAR) in response to chemical exposure. 48 hours after plating, the culture medium was replaced with HepaRG Serum-Free Incudtion Media. Cells were exposed to each test chemical in duplicate and maintained in CO2 incubators for another 48 hours. Chemical plates were thawed to room temperature and 200x concentrations of treatment groups were prepared. 8-point conentration-reponse curves were made with the highest exposure at 100 uM, followed by half-log dilutions, all in 0.5% DMSO. Each test plate contained variouse controls, induction positive controls (1mM phenobarbital), cytotoxicity positive controls ([…] aflatoxin B1), vehicle controls (0.5% DMSO), and total lysis controls (0.5% DMSO). Cell morphology images were taken using an Essen IncuCyte FLR automated microscope, with six 96-well plates imaged in about 24 minutes. Images were captured and exported and JPEG files. Spent culture media was transfered to black-well plates for the LDH assay, and remaining media was sorted at -80 C for later use. Cells were treated with RLT buffer and frozen until shipped for gene expression analysis. Total RNA was isolated from the cell suspension in 75 uL of Buffer RLT (Qiagen, Germantown, MD 20874) by Quintiles/Expression Analysis (Durham, NC) using a custom isolation procedure. Total RNA from each plate well was transferred to a preamplification plate. Fluidigm's 96.96 Dynamic ArrayTM (Fluidigm, Amsterdam, the Netherlands) technology was used for gene expression analyses by quantitative reverse transcription polymerase chain reaction (qRT-PCR, performed by Quintiles/Expression Analysis, Durham, NC)89. Standard TaqManTM Assays (Applied Biosystems/ThermoFisher Scientific, Foster City, CA) were used to assess the expression of 93 genes selected based on their selectivity and sensitivity to important hepatic receptors known to be modulated by environmental chemicals; importance in human hepatocyte functionality; and hepatotoxicity. […]

Row | Structure (SMILES) | outcome
1 | CCC1(c2ccccc2)C(=O)N=C(O)NC1=O (stereo not given) | inactive
2 | CCCCCCCc1ccc(O)cc1 | inactive
3 | CCOP(=S)(OCC)SCSCC | inactive
4 | Cc1ccc([N+](=O)[O-])cc1C | inactive
5 | CCN(CC)c1ccccc1 | inactive
6 | CCCCN(CCCC)SN(C)C(=O)Oc1cccc2c1OC(C)(C)C2 | inactive
7 | CC(C)(C)c1ccc(O)cc1 | inactive
8 | O=P(Oc1ccccc1)(Oc1ccccc1)Oc1ccccc1 | inactive
9 | O=[N+]([O-])c1ccccc1 | inactive
10 | ClC(Cl)(Cl)c1ccccc1 | inactive
11 | O=C(O)C1C(C(=O)O)C2(Cl)C(Cl)=C(Cl)C1(Cl)C2(Cl)Cl (stereo not given) | inactive
12 | CCOc1ccc(C(C)(C)COCc2cccc(Oc3ccccc3)c2)cc1 | inactive
13 | Nc1ccc(Cl)cc1 | inactive
14 | c1ccc(OP(Oc2ccccc2)Oc2ccccc2)cc1 | inactive
15 | CCC(C)(C)c1ccc(O)cc1 | inactive
16 | c1cc2c3c(cccc3c1)CC2 | inactive
17 | CSC(C)(C)C=NO | inactive
18 | ClC1=C(Cl)C2(Cl)C3C(Cl)C(Cl)CC3C1(Cl)C2(Cl)Cl (stereo not given) | inactive
19 | Nc1ccc2ccccc2c1 | inactive
20 | CCCCN(CCCC)N=O | inactive

Row | Structure (SMILES) | outcome
21 | Cc1cccc(N)c1 | inactive
22 | Cc1ccc(O)cc1C | inactive
23 | c1ccc2c(c1)Nc1ccccc1S2 | inactive
24 | O=C(O)C(Cl)Cl | inactive
25 | O=[N+]([O-])c1ccc(Cl)c(Cl)c1 | inactive
26 | CCOS(=O)(=O)OCC | inactive
27 | CN(C)C(=O)Cl | inactive
28 | CC(Cl)(Cl)C(=O)O | inactive
29 | CCOC(=O)c1ccccc1C(=O)OCC | inactive
30 | CCNc1nc(Cl)nc(NC(C)(C)C)n1 | inactive
31 | OCC1CO1 (stereo not given) | inactive
32 | Cc1ccc(N)cc1N | inactive
33 | CC(C)(C)OOC(C)(C)C | inactive
34 | CC(Cc1ccc(OCC(=O)O)cc1)NCC(O)c1csc(C(F)(F)F)n1 (stereo not given) | inactive
35 | CCOP(=S)(Oc1ccc([N+](=O)[O-])cc1)c1ccccc1 (stereo not given) | inactive
36 | ClC(Cl)c1ccccc1 | inactive
37 | c1nc[nH]n1 | inactive
38 | O=P1(N(CCCl)CCCl)NCCCO1 (stereo not given) | inactive
39 | CCCCc1ccccc1 | inactive
40 | Nc1cc2c3c(c1)C(c1ccccc1)=N[C@@H](NC(=O)c1cccnc1)C(=O)N3CC2 | inactive
